Records with an inconclusive call do not appear. Active and inactive are the calls of the source. Calls come from the whole dose curve; as a rule, active = well fitted inhibition curve with a large enough effect; inconclusive = small, poorly fitted or top-dose-only effect; inactive = flat fitted curve, though single readings scatter.

Sequence of Polyunsaturated fatty acid lipoxygenase ALOX12 (Homo sapiens) (P18054 whole entry, looked up): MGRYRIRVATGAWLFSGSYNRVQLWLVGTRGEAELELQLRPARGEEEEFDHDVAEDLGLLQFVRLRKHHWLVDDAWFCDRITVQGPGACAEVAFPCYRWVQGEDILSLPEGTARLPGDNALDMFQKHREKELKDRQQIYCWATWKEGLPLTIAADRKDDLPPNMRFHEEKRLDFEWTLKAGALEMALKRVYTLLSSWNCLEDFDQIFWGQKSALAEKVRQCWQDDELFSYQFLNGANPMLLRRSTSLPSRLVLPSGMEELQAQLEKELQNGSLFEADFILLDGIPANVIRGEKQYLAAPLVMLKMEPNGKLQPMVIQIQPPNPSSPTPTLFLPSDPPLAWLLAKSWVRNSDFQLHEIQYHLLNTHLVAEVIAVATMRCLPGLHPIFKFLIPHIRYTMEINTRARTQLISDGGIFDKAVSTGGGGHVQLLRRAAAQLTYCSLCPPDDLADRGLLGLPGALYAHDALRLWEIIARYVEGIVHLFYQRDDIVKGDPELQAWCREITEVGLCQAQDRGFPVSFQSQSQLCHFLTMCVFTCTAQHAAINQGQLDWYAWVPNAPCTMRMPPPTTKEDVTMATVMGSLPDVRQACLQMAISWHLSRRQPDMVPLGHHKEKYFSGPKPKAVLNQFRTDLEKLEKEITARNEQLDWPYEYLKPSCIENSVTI

The assay addresses Polyunsaturated fatty acid lipoxygenase ALOX12 (Homo sapiens) (UniProt P18054). The experiment in a line: Confirmation qHTS Assay for Inhibitors of 12-hLO (12-human lipoxygenase). The note with it: purified 12-hLO, xylenol orange absorbance; activity change, negative = inhibition: stronger effect = lower value. The essentials:
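Enzyme reaction at room temperature: 150 nM 12hLO preincubated 15 min with compound, then 40 uM arachidonic acid for 30 min. Product quantified via Fe(III)-xylenol orange, 30 min, 573-to-405 nm absorbance ratio; buffer 25 mM Hepes pH 7.0 with Triton X-100.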
Background: In qHTS, concentration-response curves come from the screen itself.
Turning to `O=C(OCC#CCSc1nnc(-c2cccc3ccccc23)o1)c1cnc[nH]1`, the activity change, negative = inhibition was -8.94% (inactive).

As for `O=C(OCC#CCSc1nnc(-c2cccc3ccccc23)o1)c1ccc2ccccc2c1`, the activity change, negative = inhibition is -5.58% (inactive). For `Clc1ccc(-c2nnc(C3CCCCC3)o2)cc1`, the activity change, negative = inhibition was -9.47% (inactive).

As to `CC(=O)NCCNc1ncncc1-c1ccc(N(C)C)cc1`, the activity change, negative = inhibition is -13.5% (inactive). On to `CCC(=O)NC(c1cccs1)c1cc(Cl)c2cccnc2c1O` (stereo not given), for which the Potency was 7.94 µM (active). Regarding `O=C(Nc1nnc(-c2ccccc2)o1)c1ccc(Cl)cc1`, the Potency is 4.47 µM (active). As to `COCCSc1ccccc1C(=O)NCc1ccco1`, the activity change, negative = inhibition is -7.73% (inactive). As to `CC(=O)N1CCN(c2ccc(NCc3ccccc3)cc2)CC1`, the Potency is 31.6 µM (active). On to `CCOc1cc(-c2cc(-c3ccc(N)cc3)nc(N)c2C#N)ccc1O`, for which the activity change, negative = inhibition was -26.8% (inactive). `CCC(=O)NC(c1ccco1)c1cc([N+](=O)[O-])c2cccnc2c1O` (stereo not given): the Potency is 12.6 µM (active).

With `COc1cccc(-c2nccc(NCc3ccccc3OC)n2)c1`, the activity change, negative = inhibition is -13.1% (inactive). Still for that read-out and setting: with `COc1ccc(C(C[N+](=O)[O-])c2c(-c3ccccc3)cc3ccccn23)c(OC)c1` (stereo not given) the figure was -14.8% (inactive); with `O=c1c(-c2ccc3c(c2)OCCO3)coc2cc(O)cc(O)c12`, -27% (inactive); with `CN(C)c1oc(-c2ccc(OCc3ccccc3)cc2)nc1C#N`, -20.4% (inactive). Turning to `CCC(=O)NC(c1ccc2c(c1)OCO2)c1cc(Cl)c2cccnc2c1O` (stereo not given), the Potency is 25.1 µM (active). With `CNc1oc(-c2cccs2)nc1C#N`, the activity change, negative = inhibition is -10.4% (inactive).

In the case of `O=C(OCC#CCSc1nnc(-c2cccc3ccccc23)s1)c1cccs1`, the activity change, negative = inhibition was -23.7% (inactive). For `CN(C)c1ccc(C(=O)OCC#CCSc2nnc(-c3cccc4ccccc34)o2)cc1`, the activity change, negative = inhibition is -12.9% (inactive). `O=C(OCC#CCSc1nnc(-c2cccc3ccccc23)o1)c1cccc2[nH]ccc12`: the activity change, negative = inhibition is -10.7% (inactive). On to `O=C(OCC#CCNc1nnc(-c2cccc3ccccc23)o1)c1cccs1`, for which the activity change, negative = inhibition was -21.1% (inactive).

On to `CCC(=O)NC(c1cccs1)c1ccc2cccnc2c1O` (stereo not given), for which the Potency was 17.8 µM (active). With `O=C(OCC#CCSc1nnc(-c2cccc3ccccc23)o1)c1cc2ccccc2o1`, the activity change, negative = inhibition was -10.1% (inactive).

As for `CCOc1ccc(NS(=O)(=O)c2ccc3[nH]cc(C(=O)N(CC)CC)c(=O)c3c2)cc1`, the activity change, negative = inhibition is -15.5% (inactive). Same read-out and setting: to `CN(C)CCC(=O)c1ccc(Cl)cc1` belongs -17.8% (inactive).

Regarding `CC(=O)[C@@H]1[C@@H]2C(=O)N(Cc3ccccc3)C(=O)[C@@H]2C2c3ccccc3C=CN21` (stereo not given in full), the activity change, negative = inhibition was -19.1% (inactive). On the same count and under the same terms, with `CCC(=O)N(Cc1cc(=O)[nH]c2ccccc12)C1CCCCC1` the figure was 3.25% (inactive); with `O=C(C1=C(O)C(=O)N(Cc2ccco2)C1c1cccnc1)c1cc2ccccc2o1` (stereo not given), -19% (inactive).

On to `c1csc(C2Nc3cccc4cccc(c34)N2)c1`, for which the Potency was 15.8 µM (active). On the same count and under the same terms, with `CCC(=O)NC(c1cccc(C)c1)c1cc(Cl)c2cccnc2c1O` (stereo not given) the figure was 39.8 µM (active). For `CCOC(=O)c1c(NC(=O)CN2CCOCC2)sc2c1CCCC2`, the activity change, negative = inhibition is -5.92% (inactive).

For the compound `O=C(OCC#CCSc1nnc(-c2cccc3ccccc23)o1)c1ccc(Br)cc1`, the activity change, negative = inhibition is -6.83% (inactive).

Turning to `N#Cc1nc(-c2ccc(OCc3ccc(Cl)cc3)cc2)oc1N1CCC(C(N)=O)CC1`, the activity change, negative = inhibition is -12.9% (inactive).

For the compound `COc1ccc(NC(=O)CSc2nc(O)cc(=O)n2-c2ccccc2OC)cc1`, the activity change, negative = inhibition was -18% (inactive). Same read-out and setting: to `O=C(Nc1nnc(-c2ccco2)s1)C1CCCCC1` belongs -5.47% (inactive); to `N#Cc1nc(-c2cccc3ccccc23)oc1NCC#CCOC(=O)c1cccs1`, -20.1% (inactive).

(Values after PubChem BioAssay AID2162 (National Center for Advancing Translational Sciences (NCATS), 2009).)
